Measured values taken from PubChem BioAssay.
Active and inactive are the calls of the source. Unless noted, no rule for the calls is given here.

Tests used:
[1] = system: Wnt5a (protein binding on small-molecule microarray); assay: small molecules binding Wnt5a protein – biophysical, small-molecule microarray, 635/667 nm fluorescence, primary screen (AID 1142); details: 635 nm fluorescence, higher = more signal;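 also: fluorescence read at 667 nm with signal to noise per printed feature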
[2] = ATP-based viability of Huh7 replicon cells – cell-based, CellTiter-Glo luminescence, basal, 48 h, cytotoxicity control for HCV replication inhibitor project, primary screen (AID 1143); details: higher = more signal, called active from +8 up or from −8 down;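 also: Huh7 hepatoma cells carrying a hepatitis C replication reporter with no stimulus; test concentration not given here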
[3] = Pseudomonas biofilm growth suppression – PAO1 strain, BacTiter-Glo luminescence, LB-PBS, primary screen (AID 1144); details: P. aeruginosa PAO1 biofilm, 12 h, higher = more signal
[4] = basal CRE-LacZ reporter activity in PC12 – cell-based, unstimulated, primary screen (AID 1145); details: no forskolin, luminescence, 4.5 h, higher = more signal, called active from +8 up or from −8 down
[5] = forskolin-driven CRE-LacZ activity in PC12 – cell-based, CRE-LacZ reporter, forskolin-stimulated, primary screen (AID 1146); details: luminescence, 4.5 h, higher = more signal, called active from +8 up or from −8 down;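 also: PC12 cells with 6xCRE LacZ reporter stimulated by forskolin 10 µM; beta-galactosidase reporter signal reflecting CREB driven transcription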
[6] = biological target: Streptavidin (Streptomyces avidinii) (UniProt P22629); assay: compounds binding control protein streptavidin – biophysical, small-molecule microarray, 635/667 nm fluorescence, artefact control for SMM compound annotation, primary screen (AID 1147); details: higher = more signal;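 also: signal reflects streptavidin binding to arrayed compounds as a control protein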
[7] = probe aInhba binding on compound microarray – biochemical, small-molecule microarray, 635/667 nm fluorescence, primary screen (AID 1148); details: higher = more signal;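 also: score merges 667nm spot fluorescence with signal-to-noise for antibody binding to printed compounds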
Torsin-1A (Homo sapiens) [8] = biological target: Torsin-1A (Homo sapiens) (UniProt O14656); assay: TOR1A wild-type binding on microarray – cell lysate, small-molecule microarray, lysate, 635/667 nm, primary screen (AID 1149); details: COS7 hTOR1A-WT lysate, 635 nm fluorescence, higher = more signal
Torsin-1A (Homo sapiens) [9] = biological target: Torsin-1A (Homo sapiens) (UniProt O14656); assay: torsin A mutant lysate binding on microarrays – cell lysate, small-molecule microarray, COS7 lysate, 635/667 nm fluorescence, primary screen (AID 1150); details: COS7 hTOR1A mutant lysate, 635 nm fluorescence, higher = more signal;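 also: score pools 667 nm emission and signal to noise measuring lysate protein binding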
[10] = system: Sonic hedgehog protein (Shh); assay: Sonic hedgehog microarray binding compounds – biochemical, small-molecule microarray, 635/667 nm fluorescence, primary screen (AID 1151); details: 635 nm fluorescence, higher = more signal;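 also: Shh protein binding to compounds spotted on small-molecule microarray slides; score combines spot fluorescence intensity with signal-to-noise across triplicate slides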

Sequence of Torsin-1A (Homo sapiens) (O14656 whole entry, looked up): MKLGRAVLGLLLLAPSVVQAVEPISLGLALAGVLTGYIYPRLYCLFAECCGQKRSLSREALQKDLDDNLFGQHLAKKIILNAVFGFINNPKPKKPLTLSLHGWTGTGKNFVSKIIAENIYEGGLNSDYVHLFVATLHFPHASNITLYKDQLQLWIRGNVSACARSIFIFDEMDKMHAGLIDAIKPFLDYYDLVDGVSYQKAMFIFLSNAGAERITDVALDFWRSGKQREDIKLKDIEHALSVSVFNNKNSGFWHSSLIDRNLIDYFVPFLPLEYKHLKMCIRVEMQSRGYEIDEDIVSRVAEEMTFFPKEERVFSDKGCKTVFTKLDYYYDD
Sequence of Streptavidin (Streptomyces avidinii) (P22629 whole entry, looked up): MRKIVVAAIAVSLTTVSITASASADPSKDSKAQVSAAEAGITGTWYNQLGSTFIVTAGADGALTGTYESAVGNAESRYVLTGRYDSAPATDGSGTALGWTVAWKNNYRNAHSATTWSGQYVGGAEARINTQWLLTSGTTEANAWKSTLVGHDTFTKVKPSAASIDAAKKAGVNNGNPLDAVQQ

SMILES	composite z-score [1]	z-score [2]	z-score [3]	z-score [4]	z-score [5]	composite z-score [6]	composite z-score [7]	composite z-score (Torsin-1A (Homo sapiens) [8])	composite z-score (Torsin-1A (Homo sapiens) [9])	composite z-score [10]
COc1cccc(C)c1NC(=O)O[C@H]1[C@H](OC(=O)Nc2ccc3c(c2)OCO3)[C@@H](OC(=O)Nc2ccc3c(c2)OCO3)[C@@H](OC)O[C@@H]1CO	0.648	-1.19 (inactive)	0.0488 (inactive)	1.45 (inactive)	-0.424 (inactive)	1.3	0.0319	1.11	1.19	1.54
CC1CC/C=C\[C@H]2OC34C=CCN(C(C)C)C(=O)[C@H]3N(CCO)C(=O)[C@@H]4C2C(=O)O1 (stereo not given in full)	-0.417	-0.177 (inactive)	0.591 (inactive)	-0.619 (inactive)	-0.599 (inactive)	-1.14	-0.203	-0.737	-1.17	-0.778
C=CC[C@H](OC(=O)Nc1ccc(SC)cc1)c1ccc(O)c2ccccc12	0.336	-6.78 (inactive)	-0.921 (inactive)	4.1 (inactive)	3.2 (inactive)	1.61	-0.101	0.557	0.465	1.76
C=CCN1C(=O)[C@]2(CCC(=O)OC(C)(C)C)N=C(c3ccc(OCCCO)cc3)O[C@@H]2c2ccccc21	0.176	-3.67 (inactive)	-0.149 (inactive)	0.124 (inactive)	-1.99 (inactive)	0.0475	0.0631	-0.0806	0.19	1.71
CCCCC(=C=CC[C@H](O)c1ccc(OCCO)cc1)CCO	-0.0188	-1.08 (inactive)	0.489 (inactive)	2.57 (inactive)	0.0098 (inactive)	-0.209	-0.0451	0.678	1.58	0.011
CC(c1ccccc1)C(O)C1C=CC2C(=O)N(C)C(=O)C2N1Nc1ccccc1 (stereo not given)	0.462	0.481 (inactive)	-0.0225 (inactive)	0.0535 (inactive)	-0.0744 (inactive)	1.62	0.562	0.112	0.299	-0.353
CCCC=C(CCC)[C@@H](NC(=O)c1cccs1)c1ccc(C(=O)OC)cc1	0.535	-0.268 (inactive)	-0.473 (inactive)	-0.951 (inactive)	0.158 (inactive)	0.373	0.375	0.657	0.183	-0.83
